Inconclusive results are not listed. Where a structure was tested more than once in an assay, its records may differ in their call. Activity calls are given as the source filed them. How the source made its calls, unless noted: active means hit-call score of the fitted dose curve at least 0.9, where 1 is the maximum; inconclusive means response in the unintended direction; inactive means score below 0.9.
Tests used:
[1] = CEETOX_H295R_MTT_cell_viability: Viability Assessment in the CeeTox HT-H295R MTT Assay (AID 2283718; active means hit-call score of the fitted dose curve at least 0.9, where 1 is the maximum; inactive means score below 0.9;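 on AC50: curve fitted both ways so AC50 may mark viability loss or gain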)
Procedure, shortened: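 Human H295R adrenal cells, prestimulated 48 h with 10 uM forskolin, were exposed 48 h to chemicals in 0.1% DMSO. Viability was measured in the same wells by MTT (0.5 mg/ml, 4 h, 37 C), absorbance 570/650 nm, as percent of controls.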

[2] = test system: Thyroperoxidase (TPO), gene 54314; experiment: CCTE_Simmons_AUR_rTPO: CCTE's Amplex UltraRed Assay for Thyroperoxidase (TPO) Inhibition, Simmons Lab (AID 2283662);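 on AC50: potency for loss of signal meaning inhibition of peroxidase activity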
Procedure, shortened: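 Rat thyroid microsomes (5 ug protein) were incubated with test compound (8 concentrations, 5 nM–87.5 uM final, 0.5% DMSO), 25 uM Amplex UltraRed and 300 uM H2O2 in 200 mM phosphate buffer for 30 min at 37C in the dark; fluorescence read at 544/590 nm.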

[3] = CCTE_Simmons_CellTiterGLO_HEK293T: Viability Assessment in CCTE's Assays for Thyroperoxidase (TPO) Inhibition, Simmons Lab (AID 2283665);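 on AC50: cells exposed to compound for 24 h before readout; actives reduce ATP signal below DMSO vehicle meaning cytotoxicity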
Procedure, shortened: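 Cytotoxicity counter-screen: human HEK293T cells in low-serum (1% FBS) medium receive test chemical, 5 nM to 87.5 uM final, for 24 h; ATP is quantified by luciferase luminescence.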

[4] = target: Luciferin 4-monooxygenase (Photinus pyralis) (UniProt P08659); experiment: CCTE_Simmons_QuantiLum_inhib_2: CCTE's Firefly Luciferase Inhibition Assay, Simmons Lab (AID 2283767);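 on AC50: potency for inhibitors that lower luciferase luminescence relative to DMSO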
Sequence of Luciferin 4-monooxygenase (Photinus pyralis) (P08659 whole entry, looked up): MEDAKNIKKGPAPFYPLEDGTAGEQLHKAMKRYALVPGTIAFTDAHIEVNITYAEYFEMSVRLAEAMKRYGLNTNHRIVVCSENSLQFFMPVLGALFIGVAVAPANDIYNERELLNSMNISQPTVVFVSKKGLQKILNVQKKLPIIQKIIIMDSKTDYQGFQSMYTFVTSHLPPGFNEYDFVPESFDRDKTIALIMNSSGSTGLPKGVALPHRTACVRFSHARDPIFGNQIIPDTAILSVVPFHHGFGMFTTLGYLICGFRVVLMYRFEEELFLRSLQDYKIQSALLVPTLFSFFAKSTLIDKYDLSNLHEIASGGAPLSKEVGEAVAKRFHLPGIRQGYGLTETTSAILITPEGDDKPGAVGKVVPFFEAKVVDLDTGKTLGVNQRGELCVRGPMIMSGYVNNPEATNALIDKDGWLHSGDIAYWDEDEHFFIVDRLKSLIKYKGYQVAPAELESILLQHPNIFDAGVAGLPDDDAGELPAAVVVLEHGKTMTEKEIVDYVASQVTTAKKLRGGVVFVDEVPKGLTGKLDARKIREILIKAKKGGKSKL
Procedure, shortened: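 Counter-screen for nonspecific enzyme inhibition: purified firefly luciferase incubated 30 min at 37C with chemicals up to 87.5 uM final, then luminescence measured after luciferin/dATP injection; activity fitted against DMSO baseline.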

[5] = ACEA_AR_agonist_AUC_viability: ACEA Biosciences xCELLigence Real-Time Cell Analysis on Androgen Receptor Agonism for Viability (AID 2283775);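 on AC50: viability read 80 hours after compound addition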
Procedure, shortened: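 Read-out is area under the impedance curve at 80 h post-dose in 22Rv1 cells, with DMSO as baseline and signal loss taken as reduced viability. Compounds ran in duplicate from 100 uM final.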

[6] = ACEA_AR_antagonist_AUC_viability: ACEA Biosciences xCELLigence Real-Time Cell Analysis on Androgen Receptor Antagonism for Viability (AID 2283776);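 further: 22Rv1 human prostate cancer cells growing on impedance electrode plates; area under impedance growth curve at 80 h after dosing as viability; hits lower the growth signal relative to DMSO meaning cytotoxicity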
Procedure, shortened: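 Impedance read-out (RT-CES): area under growth curve at 80 h post-dose, loss of signal scored vs DMSO baseline. 22Rv1 cells; 8-pt 1:4 series, top 100 uM final, ≤0.5% DMSO; biological duplicate.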

[7] = Tanguay_ZF_120hpf_SWIM_legacy: (Legacy) Oregon State University Tanguay Lab 120 Hour Post-fertilization zebrafish Assay for Swim Bladder Malformation (AID 2283654);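 further: swim bladder malformation in each larva scored yes or no under brightfield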
Procedure, shortened: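 Dechorionated wild-type Tropical 5D zebrafish embryos, one per well from 6 hpf, were statically exposed at 28C until 120 hpf in 0.64% DMSO. Swim bladder malformation scored as present/absent by brightfield microscopy; not scored in dead larvae.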

[8] = Tanguay_ZF_120hpf_TRUN_legacy: (Legacy) Oregon State University Tanguay Lab 120 Hour Post-fertilization zebrafish Assay for Truncated Body (AID 2283655)
Procedure, shortened: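 Truncated body is recorded as a binary endpoint at 120 hpf by brightfield imaging of wild-type 5D larvae. Exposure runs statically from 6 hpf at 28C with 0.64% DMSO; embryos dying earlier are not scored.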

[9] = Tanguay_ZF_120hpf_NC_legacy: (Legacy) Oregon State University Tanguay Lab 120 Hour Post-fertilization zebrafish Assay for Notochord and Tail Malformation (AID 2283656)
Procedure, shortened: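 Dechorionated 5D zebrafish, 1/well from 6 hpf; static exposure to 120 hpf, 28C, sealed, dark; final DMSO 0.64% v/v. NC scored binary (present/absent); dead embryos not scored. Fit vs DMSO baseline, gain direction.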

[10] = Tanguay_ZF_120hpf_TR_legacy: (Legacy) Oregon State University Tanguay Lab 120 Hour Post-fertilization zebrafish Assay for Touch Response (AID 2283667)
Procedure, shortened: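 Tropical 5D wild-type zebrafish embryos statically exposed to 120 hpf at 28°C, sealed and dark-covered, 0.64% DMSO final; touch response scored as present/absent by brightfield microscopy at 120 hpf. Trimethyltin chloride 5 uM positive control; dead embryos not scored.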

[11] = Tanguay_ZF_120hpf_ActivityScore_legacy: (Legacy) Oregon State University Tanguay Lab 120 Hour Post-fertilization zebrafish Assay Score for Activity (AID 2283742)
Procedure, shortened: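 Dechorionated Tropical 5D embryos, one per well from 6 hpf, statically exposed to 120 hpf at 28 °C in 0.64% DMSO. Mortality and malformations scored binary by brightfield microscopy; activity score combines 18 endpoints, fitted positively versus DMSO.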

[12] = STM_H9_OrnCyssISnorm_ratio: Stemina devTOX quickPredict H9 human embryonic stem cell (hESC)-based Assay for Ornithine (ORN):Cystine (CYSS) Ratio (AID 2283714)
Procedure, shortened: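 Undifferentiated H9 hESCs exposed 72 h, media and compound replaced every 24 h; final 24-h conditioned media deproteinized and analysed by UPLC-HRMS against C13 spike-ins. Value is the internal-standard-normalized ORN/CYSS ratio versus 0.1% DMSO.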

[13] = target: zebrafish Estrogen Receptor (ESR1), esr1 (gene 259252) (UniProt P57717); experiment: ATG_zfER1_XSP1: Attagene TRANS-FACTORIAL Multi-Species (XSP1) HepG2 Assay for zebrafish Estrogen Receptor (ESR1) (AID 2283772)
Sequence of zebrafish Estrogen Receptor (ESR1), esr1 (gene 259252) (P57717 whole entry, looked up, the tested form may be a part): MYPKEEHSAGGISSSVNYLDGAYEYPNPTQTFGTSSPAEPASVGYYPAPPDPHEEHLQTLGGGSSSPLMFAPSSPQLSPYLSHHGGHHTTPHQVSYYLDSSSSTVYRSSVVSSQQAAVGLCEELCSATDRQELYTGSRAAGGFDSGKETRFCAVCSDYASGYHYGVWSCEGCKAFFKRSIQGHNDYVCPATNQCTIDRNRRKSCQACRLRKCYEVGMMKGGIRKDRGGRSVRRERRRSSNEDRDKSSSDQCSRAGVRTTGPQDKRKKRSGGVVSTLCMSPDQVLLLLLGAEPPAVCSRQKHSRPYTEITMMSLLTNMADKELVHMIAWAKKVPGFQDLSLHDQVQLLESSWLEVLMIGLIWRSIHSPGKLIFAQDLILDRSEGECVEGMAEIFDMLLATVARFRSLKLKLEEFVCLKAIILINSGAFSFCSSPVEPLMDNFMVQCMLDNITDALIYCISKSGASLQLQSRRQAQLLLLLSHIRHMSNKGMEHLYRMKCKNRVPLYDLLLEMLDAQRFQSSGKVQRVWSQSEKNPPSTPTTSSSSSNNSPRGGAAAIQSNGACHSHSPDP
Procedure, shortened: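 Transfect HepG2 with GAL4-UAS multi-reporter constructs; treat 24 h (medium carries 3 nM 6-alpha-fluorotestosterone); extract RNA, reverse-transcribe, PCR-amplify, FAM-label, digest with HpaI; resolve by capillary electrophoresis and compare against DMSO baseline.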

[14] = test system: zebrafish Estrogen Receptor (ESR2B), gene 317733; experiment: ATG_zfER2b_XSP1: Attagene TRANS-FACTORIAL Multi-Species (XSP1) HepG2 Assay for zebrafish Estrogen Receptor (ESR2B) (AID 2283773)
Procedure, shortened: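 HepG2 cells transiently transfected with GAL4-UAS reporter units for chimeric zebrafish ER2b-Gal4, with 3 nM 6-alpha-fluorotestosterone present; reporter mRNA measured 24 h after dosing by RT-PCR and capillary electrophoresis, gain versus DMSO.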

[15] = test system: frog Estrogen Receptor (ESR2), gene 100174814; experiment: ATG_frER2_XSP1: Attagene TRANS-FACTORIAL Multi-Species (XSP1) HepG2 Assay for frog Estrogen Receptor (ESR2) (AID 2283774)
Procedure, shortened: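 HepG2 cells transiently transfected with GAL4-UAS reporter units expressing chimeric frog ER-Gal4; 3 nM 6-alpha-fluorotestosterone present. After 24 h dosing, reporter mRNA quantified by RT-PCR and capillary electrophoresis; gain-of-signal fitted relative to DMSO.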

[16] = test system: frog Estrogen Receptor (ESR1), gene 398734; experiment: ATG_frER1_XSP1: Attagene TRANS-FACTORIAL Multi-Species (XSP1) HepG2 Assay for frog Estrogen Receptor (ESR1) (AID 2283777)
Procedure, shortened: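 HepG2 cells transiently transfected with frog ER–GAL4 chimera and GAL4-UAS reporter, with 3 nM 6-alpha-fluorotestosterone present; 24 h dosing, reporter mRNA quantified by RT-PCR and capillary electrophoresis, gain of signal versus DMSO.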

[17] = test system: zebrafish Estrogen Receptor (ESR2A), gene 317734; experiment: ATG_zfER2a_XSP1: Attagene TRANS-FACTORIAL Multi-Species (XSP1) HepG2 Assay for zebrafish Estrogen Receptor (ESR2A) (AID 2283778)
Procedure, shortened: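 HepG2 cells transiently transfected with GAL4-UAS reporter units driven by a zebrafish ESR2A–Gal4 chimera; 24 h compound exposure with 3 nM 6-alpha-fluorotestosterone present. Reporter mRNA measured by RT-PCR with fluorescent capillary electrophoresis, fitted positive versus DMSO.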

[18] = target: chicken Estrogen Receptor (ESR1), ESR1 (gene 396099) (UniProt P06212); experiment: ATG_chERa_XSP1: Attagene TRANS-FACTORIAL Multi-Species (XSP1) HepG2 Assay for chicken Estrogen Receptor (ESR1) (AID 2283779)
Sequence of chicken Estrogen Receptor (ESR1), ESR1 (gene 396099) (P06212 whole entry, looked up, the tested form may be a part): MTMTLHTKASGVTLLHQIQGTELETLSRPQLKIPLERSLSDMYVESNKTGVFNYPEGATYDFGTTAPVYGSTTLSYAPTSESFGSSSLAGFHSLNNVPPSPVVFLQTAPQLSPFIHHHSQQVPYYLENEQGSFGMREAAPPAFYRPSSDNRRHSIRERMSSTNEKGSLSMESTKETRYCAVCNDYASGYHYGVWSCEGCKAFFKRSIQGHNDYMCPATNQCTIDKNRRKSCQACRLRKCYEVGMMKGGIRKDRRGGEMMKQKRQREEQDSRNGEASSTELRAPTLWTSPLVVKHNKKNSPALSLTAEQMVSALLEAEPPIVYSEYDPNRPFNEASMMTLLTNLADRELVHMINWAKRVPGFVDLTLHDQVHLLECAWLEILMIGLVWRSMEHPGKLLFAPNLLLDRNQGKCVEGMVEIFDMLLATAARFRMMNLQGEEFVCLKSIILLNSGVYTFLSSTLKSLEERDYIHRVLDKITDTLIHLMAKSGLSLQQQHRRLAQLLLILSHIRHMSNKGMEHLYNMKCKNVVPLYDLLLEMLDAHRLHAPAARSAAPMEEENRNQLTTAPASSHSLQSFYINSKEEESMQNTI
Procedure, shortened: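 HepG2 cells transiently transfected with GAL4-UAS reporter units for chimeric chicken ERα-Gal4, dosed 24 h with 3 nM 6-alpha-fluorotestosterone present. Reporter mRNA by RT-PCR and capillary electrophoresis; gain-of-signal fit versus DMSO.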

SMILES: CCOC(=O)C1=NN(c2ccc(Cl)cc2Cl)C(C)(C(=O)OCC)C1 (configuration not stated)
- outcome [1]: inactive

SMILES: CCCCCCCCCCCCc1ccc(O)cc1
- AC50 [2]: 26.2 µM (active)
- AC50 [3]: 11.4 µM (active)
- outcome [4]: inactive
- AC50 [5]: 16.6 µM (active)
- AC50 [6]: 16.6 µM (active)

SMILES: O=C(OCc1ccccc1)c1ccc(O)cc1
- AC50 [1]: 10.6 µM (active)
- outcome [5]: inactive

SMILES: C/C=C/C=C/CCCCCCCO
- AC50 [2]: 25.8 µM (active)
- AC50 [3]: 87.2 µM (active)
- outcome [4]: inactive

SMILES: C1CNCCN1
- outcome [7]: inactive
- outcome [8]: inactive
- outcome [9]: inactive
- outcome [10]: inactive
- outcome [11]: inactive
- outcome [5]: inactive
- outcome [6]: inactive

SMILES: COC(=O)C=Cc1ccccc1
- outcome [12]: inactive

SMILES: CC1=NN(c2ccc(S(=O)(=O)O)cc2)C(=O)C1N=Nc1ccccc1 (configuration not stated)
- outcome [2]: inactive
- outcome [3]: inactive
- outcome [4]: inactive
- outcome [5]: inactive
- outcome [6]: inactive

SMILES: O=c1c(O)c(-c2ccc(O)cc2O)oc2cc(O)cc(O)c12
- AC50 [2]: 0.337 µM (active)
- outcome [3]: inactive
- AC50 [4]: 68.3 µM (active)

SMILES: CC(CCC(=O)O)(c1ccc(O)cc1)c1ccc(O)cc1
- AC50 [2]: 18.3 µM (active)
- outcome [12]: inactive
- outcome [4]: inactive
- AC50 [6]: 1.24 µM (active)

SMILES: COc1ccc(C(=O)c2ccccc2)c(O)c1
- outcome [2]: inactive
- outcome [3]: inactive
- outcome [12]: inactive
- outcome [1]: inactive
- AC50 [4]: 53.6 µM (active)
- outcome [5]: inactive
- outcome [6]: inactive

SMILES: Oc1ccccc1Cc1ccccc1O
- AC50 [12]: 60.6 µM (active)
- AC50 [6]: 1.48 µM (active)

SMILES: CCCCCCOc1ccc(N)cc1
- AC50 [2]: 0.494 µM (active)
- AC50 [4]: 28.7 µM (active)
- outcome [6]: inactive

SMILES: CCCCC/C=C\C/C=C\CCCCCCCC(=O)O
- AC50 [2]: 43.8 µM (active)
- AC50 [3]: 86.4 µM (active)
- outcome [4]: inactive
- outcome [5]: inactive
- outcome [6]: inactive

SMILES: C=CC(=O)OCCCCCCOC(=O)C=C
- outcome [1]: inactive

SMILES: COc1ccc(-c2coc3cc(O)cc(O)c3c2=O)cc1
- AC50 [2]: 21.4 µM (active)
- AC50 [3]: 86.5 µM (active)
- outcome [1]: inactive
- AC50 [4]: 9.08 µM (active)
- outcome [5]: inactive
- AC50 [6]: 0.86 µM (active)

SMILES: O=C(O)c1cc(O)c2ccccc2c1O
- AC50 [2]: 30.7 µM (active)
- AC50 [3]: 28.6 µM (active)
- outcome [1]: inactive
- AC50 [4]: 39.9 µM (active)
- outcome [5]: inactive
- outcome [6]: inactive

SMILES: O=S(=O)(O)c1ccc(N=Nc2c(O)ccc3ccccc23)cc1
- outcome [2]: inactive
- AC50 [3]: 18.1 µM (active)
- AC50 [4]: 24.3 µM (active)
- outcome [5]: inactive
- outcome [6]: inactive

SMILES: Cc1ccc([N+](=O)[O-])cc1N
- outcome [7]: inactive
- outcome [8]: inactive
- outcome [9]: inactive
- outcome [10]: inactive
- outcome [11]: inactive
- outcome [5]: inactive
- outcome [6]: inactive

SMILES: CC(C)(C)NC(=O)[C@H]1CC[C@H]2[C@@H]3CC[C@H]4NC(=O)C=C[C@]4(C)[C@H]3CC[C@]12C
- outcome [1]: inactive
- outcome [13]: inactive
- AC50 [14]: 67.2 µM (active)
- AC50 [15]: 38.1 µM (active)
- AC50 [5]: 78 µM (active)
- outcome [5]: inactive
- AC50 [6]: 50 µM (active)
- outcome [6]: inactive
- outcome [16]: inactive
- outcome [17]: inactive
- outcome [18]: inactive

SMILES: COc1ccc(C(=O)/C(Br)=C\C(=O)O)cc1
- AC50 [1]: 76.4 µM (active)

SMILES: CCc1occc(=O)c1O
- AC50 [2]: 31 µM (active)
- outcome [4]: inactive
- outcome [5]: inactive
- outcome [6]: inactive

SMILES: CCCCCCCOC(=O)c1ccc(O)cc1
- AC50 [2]: 52.6 µM (active)
- AC50 [3]: 35.7 µM (active)
- AC50 [4]: 76.7 µM (active)
- outcome [6]: inactive

SMILES: CC(C)(c1ccccc1)c1ccc(Nc2ccc(C(C)(C)c3ccccc3)cc2)cc1
- AC50 [2]: 33.8 µM (active)
- AC50 [1]: 86 µM (active)
- AC50 [4]: 53.8 µM (active)
- outcome [5]: inactive
- AC50 [6]: 11.4 µM (active)

SMILES: COC(=O)c1ccccc1C
- outcome [2]: inactive
- outcome [3]: inactive
- outcome [4]: inactive
- outcome [6]: inactive

SMILES: c1ccc(Nc2cccc3ccccc23)cc1
- AC50 [2]: 5.32 µM (active)
- AC50 [3]: 28.4 µM (active)
- AC50 [4]: 53.8 µM (active)
- outcome [5]: inactive
- AC50 [6]: 2.4 µM (active)

SMILES: N#Cc1ccc(C(c2ccc(C#N)cc2)n2cncn2)cc1
- outcome [2]: inactive
- outcome [1]: inactive
- outcome [4]: inactive
- AC50 [5]: 4.94 µM (active)

SMILES: CN(C)c1ccc2nc3ccc(=[N+](C)C)cc-3sc2c1
- AC50 [2]: 34 µM (active)
- AC50 [3]: 13.7 µM (active)
- AC50 [12]: 2.34 µM (active)
- outcome [1]: inactive
- AC50 [4]: 0.676 µM (active)
- AC50 [5]: 20.4 µM (active)
- AC50 [6]: 9.9 µM (active)

SMILES: CCCCCCCCCC[N+](C)(CCCCCCCCCC)CCC[Si](OC)(OC)OC
- AC50 [2]: 48.9 µM (active)
- AC50 [3]: 16 µM (active)
- AC50 [5]: 5.04 µM (active)
- AC50 [6]: 16.1 µM (active)
